Source: PubChem (several laboratories)
The list is not random: actives were taken first. Their share in the collection is about 2.3%.
EBV LMP1 NFkB – inhibitors of Epstein-Barr LMP1-induced NF-kappaB reporter; LMP1-induced NF-kappaB luciferase reporter cells, luminescence; inhibition, % at 12.5 µM; actives 0.69% (n = 350,000); in the data active means inhibition above about 41%; inconclusive means no clear call, values can overlap the other calls;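 further: 0% = neutral control wells and 100% = reference inhibitor control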
Shn3 3UTR inh – Schnurri-3 reporter inhibition in Clone20 osteoblasts; Clone20 osteoblast Shn3 3'UTR firefly luciferase, 24 h; inhibition, % at 12.5 µM; actives 0.52% (n = 360,000); AID 588674;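 active means mean inhibition of at least 75% with every replicate also reaching 75%; inconclusive means mean inhibition at least 75% but some replicate below; inactive means mean inhibition below 75%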;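 further: 0% = median of neutral control wells and 100% = pilot-screen positive control compound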
MITF TRPM1 inh – reduces MITF-dependent TRPM1 promoter luciferase signal; inhibition, % at 12.5 µM; actives 0.83% (n = 330,000); SK-MEL-5 TRPM1 promoter luciferase, 24 h;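 active means mean inhibition across replicates of 60% or more, whatever share of single replicates reaches that level; inconclusive means some that reach 60%, reason not given; inactive means mean inhibition across replicates below 60%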
697 NFkB inh – lowers PMA/ionomycin-induced NF-kB signal in 697 B cells; inhibition, % at 4 µM; 697 B-cell NF-kB luciferase reporter, 16 h; AID 435022; actives 0.33% (n = 330,000); in the data active means inhibition above about 35%
Jurkat NFkB inh – inhibitors of the PMA/ionomycin-induced NF-kB reporter in Jurkat cells. PMA/ionomycin-induced NF-kB luciferase reporter, luminescence. inhibition, % at 4 µM. actives 0.53% (n = 330,000). AID 435003; in the data active means inhibition above about 50%
Gli-Sufu antag – Gli-Sufu pathway antagonism; Sufu-KO-LIGHT fibroblasts, Gli luciferase reporter luminescence; inhibition, % at 5 µM; actives 0.74% (n = 340,000); AID 588413;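 active means inhibition above about 55%, limit read from the data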;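 further: 0% = DMSO-treated cells and 100% = wells with medium but no cells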
* hit, by the source's call; ? = inconclusive; · = not tested or not shown; ! = a repeat was not active.

SMILES	EBV LMP1 NFkB	Shn3 3UTR inh	MITF TRPM1 inh	697 NFkB inh	Jurkat NFkB inh	Gli-Sufu antag
Oc1[nH]c2ccc(Br)cc2c1N=NC(=S)N1CCOCC1	9.9	97.1*	98.6*	-3.4	22.5	85.9*
CCN1CSC(=S)N(Cc2ccccc2)C1	28.8	11.4	4.4	6.8	-6.5	62.5*
COc1cc(/C=C/C(=O)O)cc(S(=O)(=O)N2CCCc3ccccc32)c1OC	-0.1	3.6	-3.8	14.8	6.1	6.0
CCN1C(C(=O)Nc2cc(C)on2)=C(O)c2ccccc2S1(=O)=O	4.8	-2.0	-2.3	9.1	-4.5	0.8
CC(C)N=C(NS(=O)(=O)c1ccccc1)C(Cl)(Cl)Cl	-1.9	45.3	79.0*	13.3	8.7	46.9
COc1ccc(OC)c(NC(=O)CCN2CCN(c3ccccc3F)CC2)c1	7.2	13.2	4.5	-0.2	5.1	10.5
COc1ccc(NS(=O)(=O)c2cc(NC(=O)CNC(=O)c3cccc(OC)c3)ccc2C)cc1	-17.4	-8.0	68.7*	-30.9	18.7	9.2
CN1CCN(c2ncnc3c2[nH]c2ccc(F)cc23)CC1	13.5	-7.6	-1.5	26.9	32.6	-3.9
CC1CCC(C(C)C)C(OC(=O)COC(=O)c2ccc(N)cc2)C1 (configuration not stated)	9.8	0.8	13.6	25.6	-0.2	8.8
O=C(Nc1ccc2c(c1)OCCO2)c1ccccn1	48.0*	28.6	32.7	-73.4	-69.6	-48.4
CCN1CCN(C2=C(NS(=O)(=O)c3ccccc3)C(=O)c3ccccc3C2=O)CC1	·	2.3	67.2*	-14.8	30.4	12.9
Cc1ccc(-c2nn3c(C)nnc3s2)cc1NC(=O)c1ccc(-c2ccc(Cl)cc2Cl)o1	0.2	58.0	100.3*	14.2	14.3	18.6
CCCN1CCC(NCc2cn(C)nc2-c2ccc(Oc3ccccc3)cc2)CC1	-38.8	-7.3	85.8*	-10.3	-4.4	11.4
COc1ccc(Cl)cc1NC(=S)NNC(=O)CC(C)C	3.8	-5.2	-1.5	7.7	8.3	3.0
CC(=O)NN1C(=O)c2ccccc2NC1c1ccccc1F (configuration not stated)	1.8	-18.2	-2.1	4.0	12.4	-7.0
O=C(NC(=S)/C(=C1\CCCCCN1)[N+](=O)[O-])c1ccccc1	40.3*	32.6	27.5	-222.0	-65.3	17.8
CCN(CC)CCNC(=O)c1ccc(NC(=O)c2cccc(S(=O)(=O)N3CCc4ccccc43)c2)cc1	-16.9	16.7	57.6	-20.7	-22.4	25.8
O=C(Cn1ncc(Cl)c(Cl)c1=O)N1CCN(Cc2ccccc2)CC1	88.4*	61.2	98.5*	·	·	1.4
COc1cnn(-c2ccc(C)cc2)c(=O)c1SCc1ccccc1	47.3*	-0.1	-61.4	-19.0	-28.5	11.9
COc1ccc2sc(N(CCCN(C)C)C(=O)c3ccc(S(=O)(=O)N4CCCc5ccccc54)cc3)nc2c1	-16.9	11.0	77.2*	-0.5	-26.3	28.4
O=C(NC1CCCCC1)C(c1c(F)cccc1Cl)N(C(=O)c1csnn1)C1CC1 (configuration not stated)	-1.3	-3.5	-1.8	8.2	7.1	18.3
CCOc1ccc(OCC(=O)Nc2nccs2)cc1	42.9*	8.0	52.2	22.9	7.7	-56.1
CC(C)C1CC(CCNCc2ccc(N(C)C)cc2)(c2ccccc2)CCO1 (configuration not stated)	5.2	0.7	72.6*	-10.4	15.5	4.4
COc1ccc(NC(=O)C(Cl)=C(Cl)Cl)cn1	3.2	9.0	-14.7	24.8	25.6	6.5
O=C(c1sc2ccccc2c1Cl)N1CCN(c2ccc(F)cc2)CC1	-7.5	35.8	0.3	8.2	7.4	35.2
SMILES	EBV LMP1 NFkB	Shn3 3UTR inh	MITF TRPM1 inh	697 NFkB inh	Jurkat NFkB inh	Gli-Sufu antag
CC(C)C[C@@H](CO)N(Cc1ccccc1)S(=O)(=O)N(Cc1ccccc1)[C@@H](CO)CC(C)C	-8.9	90.4*	12.9	-2.5	9.2	0.1
CCOC(=O)N1CCN(S(=O)(=O)c2ccc(C(=O)NNc3nc4c(C)cc(C)cc4s3)cc2)CC1	·	9.4	·	-9.4	-4.5	10.6
Cc1ccc(S(=O)(=O)N2[C@@H](c3ccc(C(C)(C)C)cc3)C(C(=O)O)=CC[C@H]2c2cccs2)cc1	3.4	-0.9	-3.5	2.7	2.3	-15.7
COc1ccc(CCN2CCC(Nc3nc4ccccc4n3Cc3ccc(F)cc3)CC2)cc1	-25.0	14.3	95.8*	-17.1	48.5	28.0
COc1cccc(/C=N\NC(=O)c2ccc(C)nc2)c1	86.1*	-28.7	-0.3	5.1	-11.2	·
CC(=O)Nc1cc2c(c([N+](=O)[O-])c1C)C(C)(C)CC2(C)C	-2.3	-12.7	3.5	·	·	9.6
O=C(NC1CCCCC1)c1cccc(S(=O)(=O)N2CCCCC2)c1	-3.1	12.6	5.3	5.1	-1.3	-5.5
CC(=NNC(=S)Nc1ccccc1)c1ccccn1	71.7*	79.7	·	·	·	·
CC1CCCC(CC(N)=O)CC1 (configuration not stated)	-3.0	94.0*	1.4	·	·	-2.6
COc1ccc2nc(N=Nc3ccc(O)c4ccccc34)sc2c1	0.7	?	74.9*	16.0	24.5	22.7
COc1cc(/C=N/N=C2/NC(=O)C(CC(=O)O)S2)ccc1OCc1ccc(Cl)cc1 (configuration not stated)	-18.4	-83.5	-58.8	0.9	-38.9	-23.4
COc1ccccc1NS(=O)(=O)c1cccc(C(=O)N/N=C/c2ccc([N+](=O)[O-])o2)c1	-55.5	52.7	86.1*	6.6	-6.6	1.5
O=C(CCCn1c(SCC(=O)NCC2CCCO2)nc2ccccc2c1=O)NCC1CCCO1 (configuration not stated)	2.0	8.7	7.5	-2.7	16.1	-5.7
C(=Cc1cccnc1)c1ccncc1	5.9	-17.2	-16.1	·	·	-0.3
O=C(Nc1ccc(F)c(Cl)c1)c1cc(C2CCCCN2C(=O)c2ccc(Cl)cc2)on1 (configuration not stated)	·	9.5	·	·	·	·
COc1ccc(CNC(=O)c2cccc3c(-c4cccnc4)coc23)cc1OC	·	88.4*	·	·	·	·
COc1cc2nc(SCc3ccc(Cl)cc3Cl)n(Cc3cccs3)c(=N)c2cc1OC	-6.0	37.0	-7.7	9.2	-5.1	12.8
CC1Cc2ccccc2N1c1ncnc(N)c1[N+](=O)[O-] (configuration not stated)	75.8*	15.8	33.8	12.2	34.7	-12.2
Cc1cc(C(=O)N/N=C/c2ccc(Cl)c([N+](=O)[O-])c2)c(C)n1-c1ccc(F)cc1	3.3	11.0	62.8*	3.7	20.0	10.2
O=C(c1cc(S(=O)(=O)N2CCN(c3ccccc3)CC2)ccc1Cl)N1CCCC(C(F)(F)F)C1 (configuration not stated)	11.2	57.8	19.1	-47.1	16.2	43.6
Cc1ccc(NC(=O)C(=O)Nc2ccccn2)cc1	56.1*	12.7	2.6	-108.3	-94.7	-8.4
CCN1CCN(C2=C(NS(=O)(=O)c3ccc(Br)cc3)C(=O)c3ccccc3C2=O)CC1	6.8	-27.9	89.7*	-5.2	35.0	-3.8
CCOC(=O)c1c(NC(=O)COc2ccccc2F)sc2c1CC(C)(C)NC2(C)C	-22.2	-22.9	71.2*	-10.9	-9.3	21.3
Cc1oc(S(=O)(=O)N(C)C)cc1C(=O)Nc1ccc(F)cc1	10.5	8.2	5.7	-0.7	4.0	3.7
Nc1ncnc2nc[nH]c12	58.7*!	-6.2	4.2	-28.7	-8.4	17.6
